Many of the other results were omitted from the sample, so hits are more common in it than they were.
PI5P4K alpha inh – inhibitors of human PI5P4K alpha; P48426; PI5P4Kalpha enzyme, ADP-Glo luminescence, 60 min; hits give low values; max response, %; 330,000 tested, 1.2% active; AID 652105; active means max response of -50% or lower; inconclusive means between -30% and -50%; inactive means -30% or higher; further: value at the top dose of about 77 µM
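Human PI5P4Kalpha with substrate in 0.038 M HEPES pH 7.4, 0.28 mM EGTA, 0.1% CHAPS, 5% DMSO; reaction started with 5 microM ATP (final), 60 min at room temperature. ADP formed read by ADP-Glo luminescence.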
PGK inhibitor – blocks T. brucei phosphoglycerate kinase; PGK/GAPDH coupled, Kinase-Glo luminescence, 60 min; Potency, µM (titrated, usually from 57.5 µM), without a hit: at the top dose activity change, negative = inhibition, hits mostly inhibitors; 380,000 tested, 0.043% active; further: potency means the concentration at half of the fitted maximal effect; nearly all actives have a fitted effect of over 60% in size
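Recombinant glycosomal PGK reaction used 1,3-bisphosphoglycerate generated in-well by GAPDH (100nM final) in 100mM TEA pH 7.6, 5mM MgCl2, 0.01% Tween-20. After 60 minutes at room temperature, ATP was read by Kinase-Glo Plus luminescence end-point.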
PI4K2A block – blocks human PI4K2A kinase activity; purified PI4K2A, ADP-Glo luminescence, 1 h; hits give low values; activity change, negative = inhibition, % at 76.9 µM; Q9BTU6; 420,000 tested, 0.13% active; in the data active means activity change below about -50%; inconclusive means mostly about -30% to -49%;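 further: -100% = wells without enzyme as full effect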
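In this quantitative HTS, ADP production by PI4K2A was quantified luminescently after 1 h at ambient temperature; 100 microM adenosine served as plate-quality control.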
Tb PFK inh – blocks T. brucei phosphofructokinase. O15648. T. brucei PFK, ADP-Glo luminescence. Potency, µM (series often up to 57.5 µM), for the others: at the top dose activity, negative = inhibition, usual class: inhibitors. 330,000 tested, 0.17% active. AID 485367;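 further: potency means the concentration at half of the fitted maximal effect; 0% = uninhibited 1x PFK enzyme wells and -100% = no-enzyme wells; nearly all actives have a fitted effect of over 60% in size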
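In TEA buffer at pH 8.0 with 5 mM MgCl2, enzyme (1.25 nM) converted F6P (0.5 mM) and ATP (0.1 mM) for 45 min at room temperature. ADP product was read by luciferase luminescence.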
Pin1 inh – human Pin1 inhibition; Q13526; Pin1 FP peptide displacement, HiFluor488, 10 min; Potency, µM (top dose mostly 115 µM), without a hit: top-dose activity, negative = inhibition, hits mostly inhibitors; 390,000 tested, 0.009% active; AID 504891; active means well fitted inhibition curve with a large enough effect in the polarisation, with a control signal flat, not every such curve was filed as active; inconclusive means small, poorly fitted or top-dose-only effect, or effect the other way, or a change in a side signal; inactive means no such curve, though single readings can be large or run the other way; the % refers to the polarisation; further: potency means the concentration at half of the fitted maximal effect
Target sequence (Q13526 whole entry, looked up): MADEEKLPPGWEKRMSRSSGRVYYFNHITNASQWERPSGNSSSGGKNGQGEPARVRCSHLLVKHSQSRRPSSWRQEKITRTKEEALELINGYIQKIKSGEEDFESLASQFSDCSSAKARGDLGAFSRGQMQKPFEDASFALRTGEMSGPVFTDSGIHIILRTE
* = called active by the depositor; i = inactive; ? = inconclusive; nt = not tested or not shown; [ ] = dose if it differs, or a comment. Unless noted, the call rests on the fitted dose curve; in most records, active means well fitted curve in the direction sought with a large enough effect; inconclusive means small, poorly fitted or top-dose-only effect, or another doubt; inactive means no such curve, though single readings can be large; an effect the other way counts as inactive or inconclusive. Unless noted, on the % scale 0 is the no-effect control and ±100 the full control effect.

SMILES	PI5P4K alpha inh	PGK inhibitor	PI4K2A block	Tb PFK inh	Pin1 inh
Cn1c(N)c(C(=O)COC(=O)c2cc(-c3ccco3)nc3ccccc23)c(=O)n(C)c1=O	-77*	-24%	?	-2%	nt
COc1cccc(C2c3c(ncn(-c4cccc(Cl)c4)c3=N)Oc3ccc4ccccc4c32)c1 (stereo not given)	nt	nt	nt	nt	40%
O=C(CSc1nc2ccccc2c(=O)[nH]1)NC1CCCCC1	nt	nt	0	nt	nt
CCOC(=O)C1(Cc2ccccc2)CCN(Cc2ccc(C)cc2)CC1	nt	nt	0	nt	nt
CCCCN(C)C(=O)C1CCN(S(=O)(=O)c2ccc3[nH]c(=O)oc3c2)CC1	nt	nt	1	nt	nt
C=CCNc1nc(-c2ccc(O)c(C(N)=O)c2)cs1	-58*	-7%	-12	4%	-2%
CCN(C(=O)C(C)N1C(=O)/C(=C/c2ccco2)SC1=S)C1CCS(=O)(=O)C1 (stereo not given)	-68*	-14%	?	?	?
O=C(NCc1ccccc1F)Nc1nnc([C@H]2C[C@H](O)[C@@H](CO)O2)s1	-6	nt	-3	nt	nt
N#C/C(=C(/O)COC(=O)CCc1ccc(S(=O)(=O)N2CCOCC2)cc1)c1nc2ccccc2[nH]1	-52*	-4%	-15	1%	?
COc1cccc(N=C2NC(=O)/C(=C/c3cc([N+](=O)[O-])ccc3O)S2)c1	-76*	?	5	-5%	?
Cc1cccc(NC(=O)Nc2nc3ncccn3c2-c2ccc(F)cc2)c1	nt	nt	-2	nt	nt
Cc1c(C#N)c(O)n(C)c(=O)c1N=Nc1ccc(S(N)(=O)=O)cc1	-15	2%	-7	13%	2%
Cc1nc(SCC(=O)c2cccc([N+](=O)[O-])c2)n[nH]1	-63*	4%	6	?	-2%
Cc1ccc(NC(=O)c2cc(N3C(=O)C=CC3=O)ccc2N2CCOCC2)cc1Cl	-76*	-5%	7	?	0%
CCN(CC)S(=O)(=O)c1cccc2cc(C(=O)O)c(O)cc12	-67*	i	-6	1%	-15%
S=c1[nH]c2ccc(Cl)cc2s1	-75*	-2%	-1	-6%	-9%
COC(=O)[C@]12C[C@H](CC(=O)N3CCN(C(=O)C4CC4)CC3)C(=O)N(CCc3ccc(OC)c(OC)c3)C1=C[C@H](C(C)C)O[C@@H]2C1CC1	nt	nt	-9	nt	nt
COc1cc(C=c2c3ccccc3n3c2cc(-c2ccccc2)[n+]3C)cc(OC)c1OC	-18	-9%	?	nt	-10%
CC1=NN(c2ccc(Br)cc2)C(=O)/C1=C/c1ccc(-c2ccccc2C(=O)O)o1	3	-16%	-50*	-6%	nt
N/C(=N\OC(=O)c1ccc2ccccc2c1)c1ccncc1	4	-8%	-7	0%	25%
Cc1ccnc(NC(=O)c2ccc(OCC3CCCO3)cc2)c1 (stereo not given)	?	?	-63*	-22%	-10%
COc1ccc(-c2cc3c(nn2)-c2ccccc2C3=O)cc1	?	?	-56*	-6%	9%
O=S(=O)(Nc1ccccc1N1CCCC1)c1ccccc1C(F)(F)F	2	1%	0	nt	nt
CC(=O)Oc1ccc2c(=O)c(-c3ccccc3)coc2c1	-12	-11%	-10	-11%	2%
CC(C)(C)c1cc(=O)n(-c2ccccc2)[nH]1	-3	-25%	-54*	0%	?
SMILES	PI5P4K alpha inh	PGK inhibitor	PI4K2A block	Tb PFK inh	Pin1 inh
CN1Cc2cc(C(=O)N3CCC(C4CCNCC4)CC3)ccc2N[C@@H](CC(=O)O)C1=O	nt	nt	-12	nt	nt
Cn1c(=O)[nH]c(NC2CCCCC2)c([N+](=O)[O-])c1=O	-13	14%	4	3%	0%
Cc1ccsc1C(=O)N/N=C/c1ccc2c(c1)OCO2	-5	?	-54*	-26%	-5%
COc1ccc(C2C3=C(N=CN(CCN4CCOCC4)C3N)Oc3ccccc32)cc1OC (stereo not given)	nt	nt	nt	nt	2%
COc1ccc(/C=C2/SC(=O)NC2=O)cc1	?	i	-3	-1%	8%
CCOC(=O)c1ccc(NC(=O)CSc2nnc(-c3cccc(C)c3)n2C)cc1	nt	nt	0	nt	nt
COc1cc(C2c3c([nH]c(=O)[nH]c3=O)Nc3ccc4ccccc4c32)cc(OC)c1OC (stereo not given)	-21	?	-60*	-2%	nt

High-throughput results: PubChem, National Center for Advancing Translational Sciences (NCATS)
